Structures are written as SMILES.

In this test the test system is Plasmodium falciparum. Kind of test: GSK_TCMDC: Inhibition of Plasmodium falciparum 3D7 in whole red blood cells, using parasite LDH activity as an index of growth. Test compounds present at 2uM. Type of test: functional.
On to `CC(C)c1ccc(CN2CCC(CNC(=O)c3cc(-c4ccccc4F)cs3)C2)cc1.O=C(O)C(F)(F)F` (stereo unspecified), for which the Inhibition (in general, the percentage by which the read-out fell short of the control) stood at 100%. The figure for `CC(=O)Nc1ccc(S(=O)(=O)N2CCN(c3nc(NC4CCCC4)c4ccccc4n3)CC2)cc1` is 88%; for `Cc1ccc2[nH]c(-c3cc(-c4cccc(C#N)c4)cnc3N)nc2c1.O=C(O)C(F)(F)F` it is 100%. Compound `O=C(Nc1nc2cc(S(=O)(=O)NCCc3ccc(F)cc3)ccc2n1CCCn1ccnc1)c1ccc(Cl)cc1.O=C(O)C(F)(F)F` registered an Inhibition of 100%. For the compound `CN(C(=O)c1cc2c(-c3cncnc3)cccc2[nH]1)c1ccccc1`, the Inhibition was 92%. The figure for `CCc1nonc1NC(=O)c1oc2c(C)c(C)ccc2c1C` is 89%; for `CN1CCC(NC(=O)c2cccc(Nc3cc(Nc4cccc(Br)c4)ncn3)c2)CC1` it is 94%. On to `COc1cc(NC(=O)c2cccs2)c(C(=O)NCc2ccc(C)cc2)cc1OC`, for which the Inhibition came to 93%. Take `COC(=O)c1cccc(CNCc2cccc(-c3cccc(-c4nc5cc(F)ccc5[nH]4)c3)c2)c1.O=C(O)C(F)(F)F`: the Inhibition was determined as 100%. Regarding `Clc1ccccc1C=NN=c1cc[nH]c2ccccc12`, the Inhibition is 100%.

In turn, `CC(NC(C)c1cccc(Cl)c1)C(=O)Nc1cc(C(F)(F)F)ccc1N1CCOCC1` (stereo unspecified) registered an Inhibition of 89%. `Cc1cccc2nc(-c3ccc(-c4cccc(CN5CCC(CO)CC5)c4)s3)[nH]c12.O=C(O)C(F)(F)F` gave an Inhibition of 99%.

The compound `Cc1ccc(C2(C)CN(CCCOc3cccc(-c4ccc(C(=O)NC(C)C)cc4)c3)CCO2)cc1` (stereo unspecified) registered an Inhibition of 93%. Next, `Cc1ccc(NC(=O)c2ccc3nccnc3c2)cc1OC1CCN(Cc2ccc(F)cc2)CC1.O=C(O)C(F)(F)F`: 87%; `Cl.Clc1ccc(OCCC2CCN(CCCCCCN3CCCCC3)CC2)cc1Cl`: 97%; `CN(C)S(=O)(=O)c1ccc(N2C(=O)C3C(C2=O)C2(c4ccccc4)C(=O)C3(c3ccccc3)C(c3ccccc3)=C2c2ccccc2)cc1` (stereo unspecified): 92%. The compound `Nc1nccc2ccc(-c3ccc4ncccc4c3)cc12.O=C(O)C(F)(F)F` gave an Inhibition of 100%.

As for `O=C(O[C@@H]1CN[C@H](C#Cc2cc3c(Nc4ccc5c(cnn5Cc5ccccc5)c4)ncnc3s2)C1)N1CCCC1`, the Inhibition was found to be 99%. Next, `C=C[C@H]1CN(CCCCCCC)CC[C@H]1CC(O)Cc1ccnc2cc(O)c(OC)cc12.O=C(O)C(=O)O` (stereo partly specified): 95%; `CCCNc1nc(NCc2c(C)cccc2C)nc(NC(C)(C)C)n1`: 91%; `COc1ccc(C(=O)C2CC2CN(C)CCC(O)c2ccc(Cl)c(Cl)c2)cc1` (stereo unspecified): 94%. The figure for `COc1cc2nc(N3CCC(CNC(=O)c4ccc(-c5ccc(C(F)(F)F)cc5)cc4)CC3)nc(N)c2cc1OC` is 100%; for `CCc1c(C)nc(-n2nc(C)cc2NC(=O)c2ccc(OC)cc2OC)[nH]c1=O` it is 96%; for `Cc1ccc2cc(NCCCCCCCCON3C(N)=NC(N)=NC34CCCCC4)ccc2n1` it is 92%.

As for `Cc1cccc2nc(-c3ccc(-c4cccc(CN5CCCC(O)C5)c4)s3)[nH]c12.O=C(O)C(F)(F)F` (stereo unspecified), the Inhibition is recorded as 95%.

`Cc1nc(C(C)Nc2nncc(-c3ccc(Cl)cc3)n2)cs1` (stereo unspecified): the Inhibition turned out to be 91%.

In turn, `O=C(NCCc1ccccc1)N(Cc1cccc(-c2ccc(CNCc3ccc4c(c3)OCO4)cc2)c1)C1CCN(Cc2ccccc2)CC1.O=C(O)C(F)(F)F` displayed an Inhibition of 94%. `Cl.N=C(N)NN=Cc1cc([N+](=O)[O-])ccc1Sc1ccccc1CO` returned an Inhibition of 84%. Next, `Cc1cccc2nc(-c3cccc(-c4cccc(CNCC5CCCO5)c4)c3)[nH]c12.O=C(O)C(F)(F)F` (stereo unspecified): 100%; `COc1ccc(-c2cccc(NC(=O)c3ccc(C#N)cc3)c2)cc1CN1CCN(C)CC1.O=C(O)C(F)(F)F`: 93%.

As to `CCc1c[nH]c2c(N3CCCS3(=O)=O)cc(C(=O)N[C@@H](Cc3ccccc3)[C@H](O)CNC3CCCCC3)cc12.O=CO`, the Inhibition stood at 99%. `COc1ccc(CN(C)CCOc2ccc(NC(=O)c3cccc4c(=O)c5cc(SC)ccc5[nH]c34)cc2)cc1OC` showed an Inhibition of 96%. Next, `COc1cc2nc(C)nc(Nc3ccc(Oc4ccccc4)cc3)c2cc1OC.Cl`: 100%. `CCCCCN1CCCC1CNS(=O)(=O)c1cccc(C(=O)Nc2cccc(C#N)c2)c1.O=C(O)C(F)(F)F` (stereo unspecified) yielded an Inhibition of 90%.

In the case of `Cc1cc(F)ccc1Oc1nc(Nc2ccc(N3CCOCC3)c(F)c2)nc2c1S(=O)(=O)CCC2.Cl`, the Inhibition is given as 96%. Take `Cc1cc(OCCCN2CCC(NS(=O)(=O)c3ccc(Cl)c(Cl)c3)C2)c2ccccc2n1` (stereo unspecified): the Inhibition turned out to be 87%.
